Experimental data: the supplement of paper PMC4022240
± gives the standard deviation.

Key:
Experiment in all cases: peptide microarray binding signal (635 nm), min-max normalized on array (fraction of array maximum); higher = stronger binding
[1] = target: T1, HaloTag-ATRX ADD domain (163-292)
T1 chain: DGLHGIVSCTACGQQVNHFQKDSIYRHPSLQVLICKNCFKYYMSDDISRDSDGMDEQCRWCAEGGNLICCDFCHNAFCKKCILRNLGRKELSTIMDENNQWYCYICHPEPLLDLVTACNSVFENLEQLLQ
How it was run: (§1)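 Arrays carried histone 13-mer peptide–cellulose conjugates printed in triplicate on nitrocellulose alongside a Cy3 tracer. After overnight blocking at 4°C, they were incubated for 1 h at 4°C with biotin-labelled HaloTag reader fusions (10 nM to 1 μM) plus streptavidin-Alexa Fluor 647, or with rabbit histone antibodies (1:10,000 to 1:2,000) plus anti-rabbit Alexa 647. Scanning on an Axon GenePix 4000B used 635 nm for signal and 532 nm for misprints. The binding signal reported is each triplicate's mean spot intensity after per-library min-max scaling.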

[2] = target: HaloTag-ING2 PHD (mouse Ing2 200-280)
How it was run: as §1

[3] = target: anti-H3K4me3 antibody ab8580
How it was run: as §1

[4] = target: anti-H3K9me3 antibody ab8898
How it was run: as §1

[5] = peptide region: H3 112-124, peptide modifications: H3K115ac H3R116me2s, binder concentration: 1:2,000 dilution
[6] = peptide region: H3 112-124, peptide modifications: H3K115ac H3R116me2s, binder concentration: 1:10,000 dilution
[7] = peptide region: H3 112-124, peptide modifications: H3K115ac H3K122me2, binder concentration: 1:2,000 dilution
[8] = peptide region: H3 112-124, peptide modifications: H3K115ac H3K122me2, binder concentration: 1:10,000 dilution
[9] = peptide region: H3 112-124, peptide modifications: H3K115me1 H3K122ac, binder concentration: 1:2,000 dilution
[10] = peptide region: H3 112-124, peptide modifications: H3K115me1 H3K122ac, binder concentration: 1:10,000 dilution
[11] = peptide region: H3 112-124, peptide modifications: H3K115me1 H3R116me1, binder concentration: 1:2,000 dilution
[12] = peptide region: H3 112-124, peptide modifications: H3K115me1 H3R116me1, binder concentration: 1:10,000 dilution
[13] = peptide region: H3 73-85, peptide modifications: H3K79me3, binder concentration: 1:2,000 dilution
[14] = peptide region: H3 73-85, peptide modifications: H3K79me3, binder concentration: 1:10,000 dilution

Binder: IHAKRVTIMPKDI [H3 112-124 I H A Kac Rme2s V T I M P K D I]
- peptide microarray binding signal ([1]; peptide region: H3 112-124, peptide modifications: H3K115ac H3R116me2s, binder concentration: 50 nM): 0.005956 ± 4.1e-05
- peptide microarray binding signal ([1]; peptide region: H3 112-124, peptide modifications: H3K115ac H3R116me2s, binder concentration: 500 nM): 0.0125 ± 0.0017
- peptide microarray binding signal ([2]; peptide region: H3 112-124, peptide modifications: H3K115ac H3R116me2s, binder concentration: 10 nM): 0.0167 ± 0.0042
- peptide microarray binding signal ([2]; peptide region: H3 112-124, peptide modifications: H3K115ac H3R116me2s, binder concentration: 100 nM): 0.0203 ± 0.0028
- peptide microarray binding signal [3, 5]: 0.00436 ± 0.00063
- peptide microarray binding signal [3, 6]: 0.00576 ± 0.00047
- peptide microarray binding signal [4, 5]: 0.00375 ± 0.00054
- peptide microarray binding signal [4, 6]: 0.00398 ± 0.00024

Binder: IHAKRVTIMPKDI [H3 112-124 I H A Kac R V T I M P Kme2 D I]
- peptide microarray binding signal ([1]; peptide region: H3 112-124, peptide modifications: H3K115ac H3K122me2, binder concentration: 50 nM): 0.00668 ± 0.00012
- peptide microarray binding signal ([1]; peptide region: H3 112-124, peptide modifications: H3K115ac H3K122me2, binder concentration: 500 nM): 0.0132 ± 0.00064
- peptide microarray binding signal ([2]; peptide region: H3 112-124, peptide modifications: H3K115ac H3K122me2, binder concentration: 10 nM): 0.0198 ± 0.004
- peptide microarray binding signal ([2]; peptide region: H3 112-124, peptide modifications: H3K115ac H3K122me2, binder concentration: 100 nM): 0.0271 ± 0.0018
- peptide microarray binding signal [3, 7]: 0.00159 ± 0.00013
- peptide microarray binding signal [3, 8]: 0.00211 ± 5.8e-05
- peptide microarray binding signal [4, 7]: 0.00169 ± 0.00021
- peptide microarray binding signal [4, 8]: 0.00133 ± 4e-05

Binder: IHAKRVTIMPKDI [H3 112-124 I H A Kme R V T I M P Kac D I]
- peptide microarray binding signal ([1]; peptide region: H3 112-124, peptide modifications: H3K115me1 H3K122ac, binder concentration: 50 nM): 0.00345 ± 6.5e-05
- peptide microarray binding signal ([1]; peptide region: H3 112-124, peptide modifications: H3K115me1 H3K122ac, binder concentration: 500 nM): 0.0061 ± 0.00013
- peptide microarray binding signal ([2]; peptide region: H3 112-124, peptide modifications: H3K115me1 H3K122ac, binder concentration: 10 nM): 0.00746 ± 0.00035
- peptide microarray binding signal ([2]; peptide region: H3 112-124, peptide modifications: H3K115me1 H3K122ac, binder concentration: 100 nM): 0.0111 ± 0.00029
- peptide microarray binding signal [3, 9]: 0.00249 ± 0.0011
- peptide microarray binding signal [3, 10]: 0.001484 ± 1.4e-05
- peptide microarray binding signal [4, 9]: 0.000997 ± 1.4e-05
- peptide microarray binding signal [4, 10]: 0.00104 ± 2.8e-05

Binder: IHAKRVTIMPKDI [H3 112-124 I H A Kme Rme V T I M P K D I]
- peptide microarray binding signal ([1]; peptide region: H3 112-124, peptide modifications: H3K115me1 H3R116me1, binder concentration: 50 nM): 0.0108 ± 0.00023
- peptide microarray binding signal ([1]; peptide region: H3 112-124, peptide modifications: H3K115me1 H3R116me1, binder concentration: 500 nM): 0.0356 ± 0.0019
- peptide microarray binding signal ([2]; peptide region: H3 112-124, peptide modifications: H3K115me1 H3R116me1, binder concentration: 10 nM): 0.0466 ± 0.0022
- peptide microarray binding signal ([2]; peptide region: H3 112-124, peptide modifications: H3K115me1 H3R116me1, binder concentration: 100 nM): 0.0304 ± 0.0046
- peptide microarray binding signal [3, 11]: 0.00891 ± 0.0021
- peptide microarray binding signal [3, 12]: 0.00593 ± 0.0011
- peptide microarray binding signal [4, 11]: 0.00746 ± 0.0012
- peptide microarray binding signal [4, 12]: 0.00646 ± 0.00037

Binder: EIAQDFKTDLRFQ [H3 73-85 E I A Q D F Kme3 T D L R F Q]
- peptide microarray binding signal ([1]; peptide region: H3 73-85, peptide modifications: H3K79me3, binder concentration: 50 nM): 0.0032 ± 3.5e-05
- peptide microarray binding signal ([1]; peptide region: H3 73-85, peptide modifications: H3K79me3, binder concentration: 500 nM): 0.0059 ± 0.0008
- peptide microarray binding signal ([2]; peptide region: H3 73-85, peptide modifications: H3K79me3, binder concentration: 10 nM): 0.00483 ± 8.8e-05
- peptide microarray binding signal ([2]; peptide region: H3 73-85, peptide modifications: H3K79me3, binder concentration: 100 nM): 0.00723 ± 0.00027
- peptide microarray binding signal [3, 13]: 0.00851 ± 0.00073
- peptide microarray binding signal [3, 14]: 0.0112 ± 0.0053
- peptide microarray binding signal [4, 13]: 0.227 ± 0.017
- peptide microarray binding signal [4, 14]: 0.201 ± 0.042
